According to PubChem BioAssay AID588342 (National Center for Advancing Translational Sciences (NCATS), 2011):
In all, about 360,000 compounds went through this assay and about 25,000 (6.9%) were called active. About 9% were inconclusive and are not listed. Calls come from the whole dose curve; as a rule, active = well fitted inhibition curve with a large enough effect; inconclusive = small, poorly fitted or top-dose-only effect; inactive = flat fitted curve, though single readings scatter. The full list was thinned out, with actives kept by preference.

What follows are compounds tested against Luciferin 4-monooxygenase (Photinus pyralis) (UniProt P08659) (assay: qHTS profiling assay for firefly luciferase inhibitor/activator using purifed enzyme and Km concentrations of substrates (counterscreen for miR-21 project)). Details: purified FLuc, luminescence inhibition; series mostly up to 57.5 µM; activity change, negative = inhibition: at the top concentration.
Sequence of Luciferin 4-monooxygenase (Photinus pyralis) (P08659 whole entry, looked up): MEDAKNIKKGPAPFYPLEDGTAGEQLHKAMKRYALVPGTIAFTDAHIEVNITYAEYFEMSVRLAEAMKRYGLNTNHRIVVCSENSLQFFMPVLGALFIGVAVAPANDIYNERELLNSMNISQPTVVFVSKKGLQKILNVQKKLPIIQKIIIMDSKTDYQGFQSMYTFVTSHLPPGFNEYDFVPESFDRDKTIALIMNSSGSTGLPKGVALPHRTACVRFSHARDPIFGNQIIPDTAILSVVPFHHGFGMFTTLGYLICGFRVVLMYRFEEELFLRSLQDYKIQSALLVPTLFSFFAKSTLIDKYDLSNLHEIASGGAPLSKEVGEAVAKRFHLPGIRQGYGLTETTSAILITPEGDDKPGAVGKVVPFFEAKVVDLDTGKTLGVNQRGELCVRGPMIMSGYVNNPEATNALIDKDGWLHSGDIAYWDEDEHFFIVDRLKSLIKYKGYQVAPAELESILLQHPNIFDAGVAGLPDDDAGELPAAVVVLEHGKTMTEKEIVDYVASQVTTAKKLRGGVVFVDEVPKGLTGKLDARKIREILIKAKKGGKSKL
Summary of the method: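 Biochemical qHTS of compounds, final roughly 60 µM downward over six points, against 10 nM purified firefly luciferase using Km concentrations of substrates (10 uM D-luciferin, 10 uM ATP) in Tris acetate pH 7.5 buffer; luminescence output.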
Note: nearly all actives have a fitted effect of over 55% in size.
Potency is the fitted concentration of half-maximal effect.
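Throughout, for activity change, negative = inhibition: plate controls were vehicle for no effect and reference inhibitor for full effect.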

Compound	activity change, negative = inhibition	Potency
CSc1ncccc1C(=O)NCc1ccccc1Cl	4.91% (inactive)	
COC(=O)CNS(=O)(=O)c1ccc(OC)cc1	-0.286% (inactive)	
COc1ccc(C(=O)C[n+]2ccc(N)c(C)c2C)cc1	-11.6% (inactive)	
CNC(=O)C1CC(=O)N(c2ccc(OCC(=O)Nc3ccccc3C)cc2)C1 (stereo unspecified)	-3.6% (inactive)	
CCOC(=O)c1cc(C(C)C)sc1NC(=O)COC(=O)c1nccnc1N	12.3% (inactive)	
O=C(CCc1nc(CN2CCN(S(=O)(=O)c3ccc(Br)cc3)CC2)no1)N1CCCCC1	-2.89% (inactive)	
Cn1c(CC(=O)NNC(=O)c2ccccc2F)nc2ccccc21	2.54% (inactive)	
CCOc1ccc(CCNC(=O)c2cc3c(=O)n(C)c4ccccc4c3n2C)cc1	2.73% (inactive)	
Cc1cc(NC(=O)c2ccccc2C)no1		15.1 µM (active)
CCOc1ccc2nc(N(CCN(C)C)C(=O)c3ccc4ccccc4c3)sc2c1	0.783% (inactive)	
CC(=O)c1ccc(NC(=O)CSc2nnc(NC(=O)Nc3ccccc3)s2)cc1		0.478 µM (active)
COc1cc2c(cc1OC)C(COc1ccc(F)cc1)N(C(=O)c1ccccc1F)CC2 (stereo unspecified)	-12.9% (inactive)	
COc1cn(CC(=O)Nc2cccc(C)c2C)c(CN2CCCCC2)cc1=O	0.302% (inactive)	
C=CCn1c(SCC(=O)Nc2ccc(NC(C)=O)cc2)nc2sc(C)c(C)c2c1=O	4.96% (inactive)	
COc1cccc(CNC(=O)C2CCC(CNS(=O)(=O)c3cccs3)CC2)c1 (stereo unspecified)	-0.944% (inactive)	
CCNS(=O)(=O)c1ccc(NC(=O)CSc2nc(-c3ccco3)cc(C(F)(F)F)n2)cc1	2.67% (inactive)	
COc1ccc(NC(=O)CSc2nc(N)c(-c3ccccc3)c(=O)[nH]2)cc1	8.54% (inactive)	
COCCN(C(=O)CCC(=O)Nc1ccccn1)C(C(=O)NCCC(C)C)c1ccc(OC)cc1 (stereo unspecified)	-1.3% (inactive)	
COc1ccc(/C=C2/SC(=O)N(CCCCCC(=O)Nc3ccccc3C(=O)O)C2=S)cc1		16.9 µM (active)
COc1ccc(C(=O)CSc2nccc(=O)[nH]2)cc1	0.943% (inactive)	
O=S1(=O)C=C(SCCN2CCCC2)c2ccccc21	-2.28% (inactive)	
Cc1ccc(COc2ccc(/C=N/NC(=O)CN3CCCCC3)cc2)cc1	-13.2% (inactive)	
C/C(=C/c1ccccc1)C(=O)N1CCN(c2ccccc2)CC1	-12.4% (inactive)	
CCCc1nn2c(=O)cc(COC(=O)c3ccc(NC(=O)COc4ccc(F)cc4)cc3)nc2s1	-4.99% (inactive)	
CC(OC(=O)/C=C/c1ccccc1)C(=O)NC1CCCCC1C (stereo unspecified)	3.73% (inactive)	
CCOc1ccc(N/C=C/C(=O)c2cc(OC)c(OC)c(OC)c2)cc1		13.5 µM (active)

Compound	activity change, negative = inhibition	Potency
N#Cc1c(N)nc2c3c(sc(=N)c2c1N)NC(=O)CC3c1ccccc1Cl (stereo unspecified)	-1.08% (inactive)	
O=C(Nc1ccccc1-c1nc2ccccc2[nH]c1=O)c1cccs1	-3.19% (inactive)	
Cn1c(-c2ccc(C(F)(F)F)cc2)cc2onc(-c3ccccc3)c2c1=O		0.536 µM (active)
COc1ccc(OC)c(CNC(=O)c2c3c(nc4ccccc24)C(=O)N(C2CCCCC2)C3)c1	-2.95% (inactive)	
CC(C)CNC(=O)C(=O)NCc1ccccc1	0.285% (inactive)	
Cc1ccc(Nc2c(-c3ccc(C)s3)nc3ccccn23)cc1		13.5 µM (active)
CN(C(=O)CSc1nnc(C2CC2)n1C)C1CCCc2ccccc21 (stereo unspecified)	1.86% (inactive)	
CCc1ccc(NC(=O)Cn2c(=O)n(CCC(=O)NCc3ccc4c(c3)OCO4)c(=O)c3ccccc32)cc1	-0.038% (inactive)	
O=C(OCC(=O)N1CCCC1)c1ccco1		inactive
Cc1nn(CC(=O)NCCc2ccccc2)c(=O)c2c1sc1ccccc12	-0.483% (inactive)	
CCc1ccc(C(=O)CC2(O)C(=O)N(CCc3ccccc3)c3ccc(Br)cc32)cc1 (stereo unspecified)	-0.823% (inactive)	
COc1ccc(/C=C/c2nnc(NC(=O)C(C)C)s2)cc1		2.69 µM (active)
COc1cccc(-c2n[nH]c3c2C(c2cccc(O)c2)N(C)C3=O)c1 (stereo unspecified)	-14.7% (inactive)	
COc1ccc(N2C(=O)CSC23C(=O)N(Cc2cccc(F)c2)c2ccccc23)cc1Cl (stereo unspecified)	-0.272% (inactive)	
COc1ccccc1OCC(=O)Nc1nnc2n1CCS2	-1.03% (inactive)	
O=C(Nc1ccncc1)c1cc2ccccc2o1		12 µM (active)
O=C1/C(=C/c2coc3ccc(O)cc3c2=O)SC(=S)N1c1ccccc1	-7.68% (inactive)	
COc1cccc(-c2nnc(SCC(=O)N3CCC(C)CC3)o2)c1	3.58% (inactive)	
Fc1ccc(COc2ccc(-c3nnco3)cc2)cc1		13.5 µM (active)
O=C(COC(=O)c1ccccn1)NNC(=O)c1ccc([N+](=O)[O-])cc1	2.2% (inactive)	
CC1=C(C(=O)Nc2ccccc2)C(c2cccs2)C(C#N)=C(SCC#N)N1 (stereo unspecified)	3.23% (inactive)	
CCO[C@H]1OC(C(=O)Nc2ccccc2)=C[C@@H](C2CC2)[C@@H]1CCCO	-2.36% (inactive)	
CSc1ccccc1OCc1cc(C(=O)N2C[C@H]3CC[C@H]2C3)no1		10.7 µM (active)
Cn1c(=O)c2sccc2n2c(CCC(=O)NCc3ccccc3Cl)nnc12	-5.43% (inactive)	
COc1ccc(CNc2nc(-c3ccc(Cl)cc3)cc(C(F)(F)F)n2)cc1	-3.26% (inactive)	
